# Data reported in PubChem BioAssay AID2158 (National Center for Advancing Translational Sciences (NCATS), 2009).
# Values joined by “and” are separate entries in the source; they are usually repeats but may differ in a detail not shown here. Equal values may be shown once. Results filed as inconclusive are left out. Unmarked numbers belong to inactive results. Active and inactive are the calls of the source. Calls follow the shape of the dose curve; as a rule, active = well fitted inhibition curve with a large enough effect; inconclusive = small, poorly fitted or top-dose-only effect; inactive = no such curve, though single readings can be large or run the other way.
# Molecular target: Cruzipain (Trypanosoma cruzi) (UniProt P25779)
# Experiment: Confirmation qHTS Assay for Inhibitors of Cruzain; also: nearly all actives have a fitted effect of over 40% in size;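 as to activity change, negative = inhibition: plate controls were uninhibited enzyme control for no effect and buffer wells lacking enzyme for full effect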
# Conditions: purified cruzain, Z-FR-AMC fluorescence, 0.01% Triton
# Summary of the method: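 Reaction progress from the 60 s rise in AMC fluorescence (ex 360, em 450 nm) after adding 2 uM Z-FR-AMC. Before this, 1.5 nM cruzain sat 15 min at room temperature with compound in pH 5.5 acetate buffer with 5 mM DTT and 0.01% Triton X-100.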
# Potency is read from the fitted curve at half-maximal effect.
# Sequence of Cruzipain (Trypanosoma cruzi) (P25779 123-467 limits assumed): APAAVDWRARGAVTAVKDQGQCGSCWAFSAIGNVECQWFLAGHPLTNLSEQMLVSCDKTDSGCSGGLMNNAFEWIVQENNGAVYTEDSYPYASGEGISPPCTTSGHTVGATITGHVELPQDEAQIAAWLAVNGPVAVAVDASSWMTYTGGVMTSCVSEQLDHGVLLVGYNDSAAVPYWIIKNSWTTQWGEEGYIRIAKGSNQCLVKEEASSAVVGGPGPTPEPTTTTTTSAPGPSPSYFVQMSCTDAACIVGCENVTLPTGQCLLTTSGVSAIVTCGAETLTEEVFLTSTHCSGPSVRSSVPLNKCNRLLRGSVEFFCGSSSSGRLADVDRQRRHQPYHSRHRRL
Compound,"activity change, negative = inhibition",Potency
O=C(Cc1nnc(-c2cc3ccccc3[nH]2)o1)Nc1cc(C(F)(F)F)ccc1Cl,-3.28%,–
Cc1cccc(C(=O)NCC(=O)OC(C(=O)Nc2cc(C(F)(F)F)ccc2Cl)c2ccccc2)c1 (stereo not drawn),–,7.94 µM (active)
CCNc1nc(C#N)nc2c1ncn2-c1cccc(Cl)c1,–,0.0631 µM (active)
COc1ccccc1OCCCn1c(CCNC(=O)C2CCCCC2)nc2ccccc21,–,0.708 µM (active)
COc1cc(C(=O)COC(=O)CNC(=O)C2CCCCC2)cc(OC)c1OC,–,7.94 µM (active)
O=C(COC(=O)CCSc1ccccc1Cl)Nc1ccc(F)cc1F,–,14.1 µM (active)
COc1cccc2c1[C@@H]1CN(CCCCn3c(=O)[nH]c4c(sc5ncc(-c6ccccc6)nc54)c3=O)C[C@@H]1CO2,–,15.8 µM (active)
N#Cc1nc(-c2cccs2)oc1N1CCOCC1,-30.8%,–
COc1ccc(/C=N/NC(=O)c2ccc(Br)cc2)cc1Cn1cc(Cl)cn1,-13.6%,–
O=C(Nc1ccccc1)c1ccc2nc(-c3ccco3)c(-c3ccco3)nc2c1,–,7.94 µM (active)
O=C(Cn1c2ccccc2c(=O)c2ccccc21)Nc1cccc(F)c1,-8.37%,–
Cc1ccccc1-c1nc2c(=O)n(C)c(=O)nc-2n(C)n1,–,0.891 µM (active)
COc1ccc(C)cc1NC(=O)C(OC(=O)CNC(=O)c1ccccc1)c1ccccc1 (stereo not drawn),–,8.91 µM (active)
S=C(NC1CCCCC1)N(CCc1nc2ccccc2[nH]1)C1CCCC1,–,0.631 µM (active)
N#Cc1nc(Nc2cccc([N+](=O)[O-])c2)nc(NC2CCCC2)n1,–,0.0631 µM (active)
Cc1ccccc1OCC(=O)NCC(=O)OCC(=O)c1ccc2ccccc2c1,–,14.1 µM (active)
CCCNc1nc(C#N)nc(Nc2ccccc2)n1,–,0.794 µM (active)
CCSc1nnc(NC(=O)c2ccc(Br)s2)s1,-4.82%,–
Cc1ccc2[nH]c(=O)c(CN(Cc3ccccc3)Cc3nnnn3Cc3ccccc3)cc2c1,-15.4%,–

Compound,"activity change, negative = inhibition",Potency
O=C1NN(c2ccc(Cl)c(Cl)c2)C(=O)/C1=C/c1cccc(OC(=O)c2cccs2)c1,–,35.5 µM (active)
CN1N/C(=C\c2ccccc2)N=C2C(=O)N(C)C(=O)N=C21,–,1.12 µM (active)
O=C(Nc1nc(-c2ccc(S(=O)(=O)N3CCCCCC3)cc2)cs1)c1cccs1,-3.12%,–
COc1cc(OC)c(-c2nn3c(-c4cc(C)[nH]n4)nnc3s2)cc1OC,-21.4%,–
COc1ccc2[nH]c3c(NCCN4CCCCC4)ncnc3c2c1,–,12.6 µM (active)
N#CN1CCC(NC(=O)c2ccc(C(F)(F)F)cc2)CC1,-6.84%,–
O=C(CNC(=O)c1cccc2ccccc12)OC(C(=O)Nc1cc(C(F)(F)F)ccc1Cl)c1ccccc1 (stereo not drawn),–,12.6 µM (active)
Cc1ccc2[nH]c(=O)c(CN(CCO)Cc3nnnn3Cc3ccccc3)cc2c1,-1.03%,–
Cc1cc(C)cc(OCCCn2c(CCNC(=O)C3CCCCC3)nc3ccccc32)c1,–,0.891 µM (active)
Cc1cccc(C)c1OCCCn1c(CCNC(=O)C2CCCCC2)nc2ccccc21,–,1.26 µM (active) and 1.58 µM (active)
O=C(COC(=O)CNC(=O)c1ccccc1)Nc1ccccc1Cl,–,11.2 µM (active)
Cc1ccccc1OCC(=O)NCC(=O)OCC(=O)c1ccc2c(c1)CCCC2,-3.79%,–
O=C(CNC(=O)C1CCCCC1)OCC(=O)c1ccc(-c2ccccc2)cc1,–,1.58 µM (active)
COC(=O)Sc1nc(N2CCOCC2)c2c(c1C#N)CC(C)(C)OC2,–,14.1 µM (active)
O=C(CNC(=O)c1ccccc1)OC(Cc1ccccc1)C(=O)Nc1cc(C(F)(F)F)ccc1Cl (stereo not drawn),–,7.08 µM (active)
CCOC(=O)[C@H](CCc1ccccc1)N[C@@H](C)C(=O)N1[C@H](C(=O)O)C[C@H]2CCCC[C@@H]21,0.349%,–
CSCC[C@H](NC(=O)COc1ccc(Cl)cc1Cl)c1nc2ccccc2[nH]1,–,2.82 µM (active)
CNc1nc(C#N)nc(Nc2ccccc2)n1,–,1.26 µM (active)
O=C(NCc1nnc(-c2nc3ccccc3[nH]2)o1)C1CCCCC1,-3.39%,–
